Compound activity: PubChem, several laboratories
This is a sample that favours compounds with a hit; in the whole collection about 2.4% have one here.
PfG6PD inh = PfG6PD enzyme inhibitors, primary screen, biochemical, fluorescence intensity, uHTS | glucose-6-phosphate dehydrogenase-6-phosphogluconolactonase (Plasmodium falciparum 3D7) | 350,000 tested, 0.78% active | inhibition, % at 20 µM | AID 504690, 2011 | PfGluPho enzyme, NADPH resazurin-diaphorase fluorescence;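 active means inhibition reaching at least a set limit at 20 µM in the primary screen, cut at about 59% in these data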;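 further: 0% = DMSO wells with substrate and 100% = DMSO wells lacking glucose-6-phosphate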
CR mimetic SO = reduction of superoxide in aged yeast, primary screen, HTS. S. cerevisiae aged cells, superoxide DHE fluorescence; stronger effect = lower value. superoxide response (% of plate mean), % at 10 µM. 330,000 tested, 0.18% active. AID 2690, 2010;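 active means superoxide response under a set limit, about three screen SD below normal, cut at about 65% in these data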;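 further: yeast aged for seven days with compound at 30 °C before DHE staining; 100% = average MFI of all compound-treated wells on the plate with controls excluded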
APOBEC3G inh = APOBEC3G DNA deaminase inhibitors, primary screen, biochemical, fluorescence, single-stranded DNA substrate, uHTS; recombinant A3G, ssDNA deamination FAM/TAMRA fluorescence; inhibition, % at 20 µM; 330,000 tested, 0.28% active; AID 493012, 2011;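 active means inhibition of at least 40% at 20 µM, with no more than 30% in the related APOBEC3A deaminase screen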;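 further: plate controls were DMSO wells with A3G for no effect and wells lacking A3G enzyme for full effect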
Target sequence (Q9HC16 whole entry, looked up): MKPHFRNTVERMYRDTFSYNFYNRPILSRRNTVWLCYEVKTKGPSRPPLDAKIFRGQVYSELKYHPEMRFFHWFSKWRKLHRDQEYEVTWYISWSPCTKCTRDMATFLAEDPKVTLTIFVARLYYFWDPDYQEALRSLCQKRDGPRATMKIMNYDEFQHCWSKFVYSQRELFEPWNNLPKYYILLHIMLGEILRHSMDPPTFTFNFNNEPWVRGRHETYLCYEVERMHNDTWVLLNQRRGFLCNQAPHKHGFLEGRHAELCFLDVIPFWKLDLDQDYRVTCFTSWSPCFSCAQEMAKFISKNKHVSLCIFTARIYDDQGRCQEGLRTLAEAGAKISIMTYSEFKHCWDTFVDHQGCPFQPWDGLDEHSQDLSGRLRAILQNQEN
A3A deaminase = APOBEC3A ssDNA deaminase inhibitors, primary screen, selectivity assay for APOBEC3G inhibitor project, biochemical, FAM/TAMRA oligo cleavage fluorescence; DNA dC->dU-editing enzyme APOBEC-3A (Homo sapiens), P31941; recombinant A3A, FAM/TAMRA ssDNA deamination fluorescence; inhibition, % at 20 µM; 330,000 tested, 0.41% active; AID 493011, 2011;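 active means at least 40% inhibition at 20 µM here, with at most 30% in a related deaminase screen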;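 further: plate controls were A3A with DMSO for no effect and wells lacking A3A enzyme for full effect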
Target sequence (P31941 whole entry, looked up): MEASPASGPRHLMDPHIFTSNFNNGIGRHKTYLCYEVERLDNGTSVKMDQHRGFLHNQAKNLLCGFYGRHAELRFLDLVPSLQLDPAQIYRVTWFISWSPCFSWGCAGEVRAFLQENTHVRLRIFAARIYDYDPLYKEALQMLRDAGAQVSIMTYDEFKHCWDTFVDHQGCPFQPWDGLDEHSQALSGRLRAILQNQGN
PfM18AAP inh = PfM18AAP inhibitors, malaria aminopeptidase, primary screen, biochemical, QFRET, recombinant enzyme. M18 aspartyl aminopeptidase (Plasmodium falciparum 3D7). H-Glu-NHMec fluorogenic cleavage. inhibition, % at 7.35 µM. 290,000 tested, 1.2% active. AID 1822, 2009;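 active means inhibition above the campaign mean inhibition over all tested compounds plus 3 SD, cut at about 28% in these data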;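 further: 0% = plate median of test compound wells and 100% = 2 mM ZnCl2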
PfGluPho conf = PfG6PD inhibitors, hit retest, confirmation, biochemical, fluorescence intensity, single concentration. shares compounds with PfG6PD inh. recombinant PfGluPho, NADPH-diaphorase-resazurin fluorescence. inhibition, % at 20 µM. 2,400 tested, 34% active. AID 504753, 2011;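 active means inhibition of at least 50% at 20 µM in any single replicate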;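 further: 0% = DMSO with substrate and 100% = DMSO lacking glucose-6-phosphate substrate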
Diaph ctr 10uM = diaphorase inhibitors and chemical oxidizers, confirmation, counter-screen for P. falciparum G6PD inhibitor project, biochemical, fluorescence intensity, 10 µM NADPH. shares compounds with PfG6PD inh. diaphorase-coupled resazurin reduction, NADPH 10 uM. inhibition, % at 20 µM. 820 tested, 39% active. AID 504862, 2011;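 active means average inhibition reaching 50% or more with the compound at 20 µM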;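 further: resorufin red fluorescence formed as diaphorase reduces resazurin using NADPH; 0% = DMSO with enzyme and 100% = DMSO without enzyme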
Diaphorase 30uM = diaphorase inhibitors and chemical oxidizers, confirmation, counter-screen for P. falciparum G6PD inhibitor project, biochemical, fluorescence intensity, 30 µM NADPH | shares compounds with PfG6PD inh | Diaphorase/resazurin coupled assay, resorufin fluorescence | inhibition, % at 20 µM | 820 tested, 29% active | AID 504863, 2011;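 active means inhibition averaging 50% or more, tested at 20 µM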;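 further: 0% = DMSO with enzyme and 100% = DMSO wells lacking diaphorase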
Numbers without * were called inactive; nt = no result given.

SMILES	PfG6PD inh	CR mimetic SO	APOBEC3G inh	A3A deaminase	PfM18AAP inh	PfGluPho conf	others
O=Cc1ccc(-c2cccs2)s1	15	nt	nt	nt	nt	nt
O=S(=O)(c1ccc(Cl)cc1)N1CCN(Cc2c[nH]c3ccccc23)CC1	-7	100	-1	3	-5	nt
Cn1c(SCC(=O)N2CCN(c3ccccc3)CC2)nnc1-c1ccncc1	10	100	-5	2	0	nt
Nc1ccc(C2=Nc3cccc4cccc(c34)N2)cc1	18	nt	nt	nt	-1	nt
Cc1ccc(C(=O)Nc2nnc(S(=O)(=O)N3CCCCCC3)s2)cc1	68*	96	-12	0	3	6
O=C(Cc1cc2ccccc2o1)NCc1ccc(F)cc1	-14	93	-3	-2	-2	nt
O=C(C1CCC(=O)N(C2CCCC2)C1)N1CCC(Oc2ccccc2Cl)CC1 (stereo unspecified)	15	100	-9	-5	-9	nt
CCOC(=O)c1c(NC(=O)COC(=O)CCOc2cc(C)ccc2C)sc(C(=O)N(C)C)c1C	9	nt	nt	nt	nt	nt
CCC1CCCCN1CCCNC(=O)Cn1c(=O)c2cccn2c2cccnc21 (stereo unspecified)	1	104	4	2	-1	nt
O=S(=O)(Nc1cccc2cccnc12)c1ccccc1	96*	103	-5	-3	0	52*	Diaph ctr 10uM=61*;Diaphorase 30uM=40
COc1cccc(CNc2ccc3[nH]c(=O)[nH]c3c2)c1OCc1ccc(F)cc1	112*	103	-4	-8	-40	51*	Diaph ctr 10uM=-9;Diaphorase 30uM=-1
CCOC(=O)C1=C(C)N(C)C(=O)NC1c1cc2c(cc1[N+](=O)[O-])OCO2 (stereo unspecified)	71*	85	14	16	13	-20
O=c1[nH]c2ccc(NS(=O)(=O)c3ccc(F)c(Cl)c3)cc2[nH]1	63*	91	-3	3	10	16
Cc1ccc(OCCCn2cc(C#N)c3ccccc32)cc1	68*	96	0	-1	-12	8
O=C1N=C(N2CCN(c3ccccc3)CC2)S/C1=C/c1cccs1	8	104	-1	1	0	nt
Cc1ccc(-n2nc(C(=O)N3CCOCC3)cc2-c2ccc(Cl)cc2)cc1	60*	115	6	0	2	35
Cc1cccc(Sc2ccc([N+](=O)[O-])cc2[N+](=O)[O-])n1	64*	112	7	1	3	20
NNc1nc2ccc(Cl)cc2s1	14	98	-5	2	10	nt
C[C@@H]1CN([C@@H](C)CO)C(=O)c2cc(N(C)C)ccc2O[C@@H](C)CCCCO[C@@H]1CN(C)Cc1ccc2c(c1)OCO2	12	nt	nt	nt	nt	nt
Cc1cc(C)c[n+](C2=C([O-])c3ccccc3C(=O)/C2=N\S(=O)(=O)c2cccs2)c1	66*	147	-11	2	-3	50*	Diaph ctr 10uM=50*;Diaphorase 30uM=44
O=C1CCCC(=O)C1C(c1ccc(Cl)cc1)C1C(=O)CCCC1=O	77*	121	-6	-2	nt	47
O=C(C1CCCO1)N1CCN(C(=S)Nc2ccc(Br)cc2)CC1 (stereo unspecified)	15	99	-9	-3	9	nt
CCN(c1ccccc1)S(=O)(=O)c1ccc(N2CCN(c3ccc(O)cc3)CC2)nc1	76*	84	22	-1	nt	16
O=c1[nH]c2ccc(NCc3ccccc3OCc3ccc(Cl)cc3)cc2[nH]1	73*	107	-1	0	-20	47*	Diaph ctr 10uM=-9;Diaphorase 30uM=0
COc1ccc2cc(/C(C)=N/NC(=O)c3cc(C)oc3C)ccc2c1	5	nt	nt	nt	nt	nt
SMILES	PfG6PD inh	CR mimetic SO	APOBEC3G inh	A3A deaminase	PfM18AAP inh	PfGluPho conf	others
CCC(=O)OCCNc1cc(Sc2nc3ccccc3[nH]2)c2nonc2c1[N+](=O)[O-]	51	96	nt	nt	-62	nt
COc1cc(Cl)ccc1NC(=O)COc1ccccc1C(=O)N1CCN(c2ccc(O)cc2)CC1	68*	97	7	-2	22	42
CCNC(COC(=O)c1ccc([N+](=O)[O-])cc1)C1CCCCC1 (stereo unspecified)	11	nt	nt	nt	nt	nt
Cc1ccc(-n2c(C)cc(C(=O)CSc3nncs3)c2C)cc1	62*	89	1	-4	10	23
CC[C@H](C)[C@H]1O[C@]2(CC[C@@H]1C)C[C@@H]1C[C@@H](CC=C(C)[C@@H](O[C@H]3C[C@H](OC)[C@@H](O[C@H]4C[C@H](OC)[C@@H](O)[C@H](C)O4)[C@H](C)O3)[C@@H](C)C=CC=C3CO[C@@H]4[C@H](O)C(C)=C[C@@H](C(=O)O1)[C@]34O)O2	35	84	-5	0	nt	nt
Cc1ccc(OS(=O)(=O)c2c(C)nn(C)c2Cl)c(C)c1	75*	83	-9	-4	4	34
COc1ccc(Cl)cc1C=CC=Nc1ccccc1O	76*	nt	nt	nt	nt	19
CC(OC(=O)CCc1nc2ccccc2c(=O)[nH]1)C(=O)Nc1cccc(C(F)(F)F)c1 (stereo unspecified)	10	119	3	0	nt	nt
CCOc1ccc2c(c1)n([O-])c1c([n+]2=O)CCCC1	99*	nt	nt	nt	21	4
c1ccc(OCCSc2nnc3sc4ccccc4n23)cc1	105*	101	-7	-8	-7	98*	Diaph ctr 10uM=88*;Diaphorase 30uM=74*
CCCCN1C(=O)/C(=C2\SC(N3CCCCC3)=NC2=O)c2ccccc21	65*	124	3	1	-44	2
